Structures can show the parent of a compound that is named as a salt.
Tested on: Neuro-2a
Assay: neurite formation score, plate-normalized to DMSO control mean 5.04 (score (0-8 scale)); higher = more or longer neurites
Conditions: 1 µM
Method: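 Neuro-2a mouse neuroblastoma cells in PLL-coated 96-well plates were pre-treated for 1 h in DMEM(+) with each kinase inhibitor at 1 µM, then switched to serum-free DMEM(-) with inhibitor to induce neurite outgrowth and fixed about 2-3 h later. Three blinded observers scored neurite formation from 0 (no neurites) to 8 (long neurites on almost all cells).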

| Compound | neurite formation score |
| --- | --- |
| CCN(CCCOc1ccc2c(Nc3cc(CC(=O)Nc4cccc(F)c4)[nH]n3)ncnc2c1)CCOP(=O)(O)O | 4.91 |
| Cn1cc(-c2ccc3nnc(Sc4ccc5ncccc5c4)n3n2)cn1 | 4.24 |
| COc1cc2ncnc(Oc3cccc(NC(=O)Nc4cc(C(C)(C)C(F)(F)F)on4)c3)c2cc1OC | 5.24 |
| O=C(NC(NC(=S)Nc1ccc(F)c([N+](=O)[O-])c1)C(Cl)(Cl)Cl)C(c1ccccc1)c1ccccc1 (configuration not stated) | 3.96 |
| O=C1NC(=NCc2cccs2)S/C1=C\c1ccc2ncccc2c1 | 5.63 |
| COc1cc2c(Oc3ccc(NC(=O)C4(C(=O)Nc5ccc(F)cc5)CC4)cc3F)ccnc2cc1OCCCN1CCOCC1 | 3.24 |
| Cc1nc(Nc2n[nH]c3c2CN(C(=O)N[C@H](CN(C)C)c2ccccc2)C3(C)C)c2sccc2n1 | 4.02 |
| Cc1ccc([N+](=O)[O-])cc1S(=O)(=O)N(C)/N=C/c1cnc2ccc(Br)cn12 | 4.54 |
| CNC(=O)c1cc(Oc2ccc(NC(=O)Nc3ccc(Cl)c(C(F)(F)F)c3)cc2)ccn1 [Sorafenib] | 4.24 |
| Nc1ccc(-c2ccc3ncc4ccc(=O)n(-c5cccc(C(F)(F)F)c5)c4c3c2)cn1 [Torin 2] | 3.21 |
| Clc1ccc(C2(c3ccc(-c4cn[nH]c4)cc3)CCNCC2)cc1 | 5.24 |
| Cc1c[nH]c(/C=C2\C(=O)Nc3ccccc32)c1CCC(=O)O | 6.02 |
| O=C(Nc1cc(C(F)(F)F)cc(C(F)(F)F)c1)c1cc(Cl)ccc1O | 2.8 |
| OCCn1cc(-c2ccc3c(c2)CC/C3=N\O)c(-c2ccncc2)n1 | 3.69 |
| Cc1ccccc1-n1c(Cn2nc(-c3cccc(O)c3)c3c(N)ncnc32)nc2cccc(C)c2c1=O | 4.88 |
| CCCNC(=O)Nc1ccc(Oc2ncnc3cc(OC)c(OC)cc23)cc1Cl | 5.57 |
| CO[C@H]1C[C@@H]2CC[C@@H](C)[C@@](O)(O2)C(=O)C(=O)N2CCCC[C@H]2C(=O)O[C@H]([C@H](C)C[C@@H]2CC[C@@H](O)[C@H](OC)C2)CC(=O)[C@H](C)/C=C(\C)[C@@H](O)[C@@H](OC)C(=O)[C@H](C)C[C@H](C)/C=C/C=C/C=C/1C [Rapamycin (Sirolimus)] | 4.57 |
| FC(F)(F)c1ccc(CNc2ccc(Cc3c[nH]c4ncc(Cl)cc34)cn2)cn1 [Pexidartinib (PLX3397)] | 4.54 |
| NC(=O)Nc1cc(-c2cccc(F)c2)sc1C(=O)N[C@H]1CCCNC1 | -0.431 |

| Compound | neurite formation score |
| --- | --- |
| O=C(c1ccc(F)c(F)c1Nc1ccc(I)cc1F)N1CC(O)([C@@H]2CCCCN2)C1 [Cobimetinib] | 3.24 |
| O=c1cc(N2CCOCC2)oc2c(-c3ccccc3)cccc12 | 5.24 |
| CC(C)(C)c1cnc(CSc2cnc(NC(=O)C3CCNCC3)s2)o1 | 4.57 |
| Cn1cc(C2=C(c3cn(CCCSC(=N)N)c4ccccc34)C(=O)NC2=O)c2ccccc21 [Ro 31-8220 Mesylate] | 4.54 |
| Cn1cc(-c2ccc3c(c2)CCN3C(=O)Cc2cccc(C(F)(F)F)c2)c2c(N)ncnc21 | 4.36 |
| NC(=S)N/N=C/c1ncccc1N [Triapine] | 4.88 |
| FC(F)(F)c1ccc(/C=C/c2nc(COc3ccc(CCCCn4ccnn4)cc3)co2)cc1 [Mubritinib (TAK 165)] | 4.47 |
| CN1CCN(c2ccc(OC(F)(F)F)c(Nc3ncc4c(n3)-c3c(c(C(N)=O)nn3CCO)CC4)c2)CC1 | 4.88 |
| Cc1cc(Nc2nc(N[C@@H](C)c3ncc(F)cn3)ncc2Cl)[nH]n1 | 3.8 |
| c1nc2c(NC3CCCCC3)nc(Nc3ccc(N4CCOCC4)cc3)nc2[nH]1 [Reversine] | 5.02 |
| CCOc1cc2ncc(C#N)c(Nc3ccc(OCc4ccccn4)c(Cl)c3)c2cc1NC(=O)/C=C/CN(C)C [Neratinib (HKI-272)] | 3.47 |
| CCCCCCCCCCCCCC(=O)OC[C@H](CO)OC(=O)CCCCCCCCCCCCC [1,2-Dimyristoyl-sn-glycerol] | 4.88 |
| CC(C)(C)c1ccc(S(=O)(=O)/C=C/C#N)cc1 | 4.21 |
| C[C@@H](Oc1ccc2[nH]nc(/C=C/c3cnn(CCO)c3)c2c1)c1c(Cl)cncc1Cl | 1.02 |
| CC[C@@H]1C(=O)N(C)c2cnc(Nc3ccc(C(=O)N[C@H]4CC[C@H](N5CCN(CC6CC6)CC5)CC4)cc3OC)nc2N1C(C)C [BI6727 (Volasertib)] | 5.29 |
| Cc1nc(-c2cn3c(n2)-c2ccc(-c4cnn(C(C)(C)C(N)=O)c4)cc2OCC3)n(C(C)C)n1 | 5.29 |
| c1cn2cc(-c3ccc4cn[nH]c4c3)nc(Nc3ccc(N4CCOCC4)cc3)c2n1 | 4.54 |
| CNC(=O)c1ccccc1Nc1nc(Nc2ccc(N3CCOCC3)cc2OC)ncc1Cl | 4.29 |
